PostGolgi yeast: growth inhibition of a yeast mutant, post-Golgi transport screen; inhibition, % at 10 µM; post-Golgi transport phenotypic cell assay; AID 739; hit rate 0.9% among 98,000;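 also: yeast cells grown in 1536-well plates; yeast grown about 18 h at 30C before absorbance read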
Pyk2 oligo antag: antagonists of human Pyk2 oligomerization; Q14289; Q293 cells, Pyk2 FERM NanoBiT luminescence; stronger effect = lower value; z-score (the deposit names both 25 µM and 10 µM); hit rate 0.83% among 99,000; AID 1347419;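 active = Z-score of -3 or lower, scaled per plate to the spread of control and sample wells; inactive = z-score above -3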;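 also: negative z-score means lost luminescence so less FERM oligomerization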
Target sequence (Q14289 whole entry, looked up): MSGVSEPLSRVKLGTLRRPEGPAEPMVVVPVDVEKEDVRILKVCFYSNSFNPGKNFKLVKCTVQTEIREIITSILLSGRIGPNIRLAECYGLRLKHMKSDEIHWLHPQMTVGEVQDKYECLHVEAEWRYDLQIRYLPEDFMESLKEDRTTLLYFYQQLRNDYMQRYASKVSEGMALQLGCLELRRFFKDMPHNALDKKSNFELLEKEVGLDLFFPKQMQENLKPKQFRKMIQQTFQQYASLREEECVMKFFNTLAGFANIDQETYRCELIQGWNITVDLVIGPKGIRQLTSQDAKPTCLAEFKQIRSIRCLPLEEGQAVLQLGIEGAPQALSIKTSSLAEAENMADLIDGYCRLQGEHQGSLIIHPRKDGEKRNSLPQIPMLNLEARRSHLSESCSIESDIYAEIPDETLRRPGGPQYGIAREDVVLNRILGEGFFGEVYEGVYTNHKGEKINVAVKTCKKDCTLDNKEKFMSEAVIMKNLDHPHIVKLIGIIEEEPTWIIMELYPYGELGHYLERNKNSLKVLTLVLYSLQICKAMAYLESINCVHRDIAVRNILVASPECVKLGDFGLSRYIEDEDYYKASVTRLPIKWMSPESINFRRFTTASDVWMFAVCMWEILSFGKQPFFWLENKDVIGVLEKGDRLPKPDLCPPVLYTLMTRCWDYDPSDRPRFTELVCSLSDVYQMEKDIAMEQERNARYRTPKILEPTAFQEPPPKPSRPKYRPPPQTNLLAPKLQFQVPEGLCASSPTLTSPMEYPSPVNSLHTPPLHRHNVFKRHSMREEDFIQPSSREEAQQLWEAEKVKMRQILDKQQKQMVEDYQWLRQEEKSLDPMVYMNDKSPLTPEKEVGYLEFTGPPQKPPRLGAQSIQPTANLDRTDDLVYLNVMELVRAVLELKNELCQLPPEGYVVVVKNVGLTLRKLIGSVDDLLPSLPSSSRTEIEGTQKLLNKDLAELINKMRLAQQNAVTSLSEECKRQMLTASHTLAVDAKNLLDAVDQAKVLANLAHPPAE
Cav3 T inh: human Cav3.2 channel inhibition, primary screen. O95180. Cav3.2-expressing cells, Fluo-4 calcium fluorescence FDSS; stronger effect = lower value. B-score at 10 µM. hit rate 4% among 100,000;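 active = single-dose well whose peak fluorescence ratio is a statistical outlier from its plate by either plate-standardised score or position-corrected B-score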
PostGolgi ctrl: growth of the yeast control strain, post-Golgi counter-screen | efflux-deficient yeast background strain, growth absorbance A615, 16 h | inhibition, % at 10 µM | hit rate 5% among 98,000 | AID 738
* = called active by the depositor; · = not tested or not shown. The list is not random: actives were taken first. Their share in the collection is about 8%. Rule as the data show it, unless noted: active = inhibition above about 30%; inactive = the rest.

SMILES | PostGolgi yeast | Pyk2 oligo antag | Cav3 T inh | PostGolgi ctrl
CCO[C@H]1OC(C(=O)O)=C[C@@H](c2ccc(C(F)(F)F)cc2)[C@@H]1CCCO | · | · | 0.00729 | ·
CCCC(=O)Nc1nc2c(OC)ccc(OC)c2s1 | -1.6 | · | -0.634 | 10.0
CSc1ccc(S(=O)(=O)NCc2ccccc2Cl)cc1 | -10.9 | 2.05 | -4.02* | 28.9
O=[N+]([O-])c1ccc(N2CCCC2)cc1NC(c1ccccc1)c1ccccc1 | -0.8 | -1.77 | -2.3 | 12.3
CCC(C)(C)n1nnnc1C(c1cc2cc(OC)ccc2[nH]c1=O)N1CCc2ccccc21 (stereo not given) | -9.9 | -0.36 | -1.4 | 6.8
COc1cccc(-c2csc(N3CCN(C(=S)Nc4ccccc4OC)CC3)n2)c1 | -4.2 | 0.84 | -2.64 | 12.7
NC(=O)CC(NC(=O)c1ccc(Br)cc1)c1ccc(N2CCC(Br)CC2)c([N+](=O)[O-])c1 (stereo not given) | · | · | 1.25 | ·
CC(C)Oc1cc(NC(=O)CS(=O)CC(=O)Nc2cccc(C(F)(F)F)c2)c(Cl)cc1Cl (stereo not given) | -10.5 | -0.44 | -3.82* | 8.6
COc1cccc(-c2nn(C)c3sc(C(=O)NCc4ccc5c(c4)OCO5)cc23)c1 | -8.8 | · | -1.78 | 30.4*
CCCOC(=O)C1=C(C)NC2=C(C(=O)C(C(=O)OC)C(C)C2)C1c1ccc(N(CC)CC)cc1 (stereo not given) | 3.9 | -0.59 | -7.28* | 1.8
Cc1ccc(C(=O)NCc2ccc(Cl)c(Cl)c2)o1 | 3.3 | 0.75 | -0.309 | 4.1
Cc1ccc(-n2nc(-c3cccs3)cc2C(=O)NCC2CCCO2)c(C)c1 (stereo not given) | -0.5 | -1.83 | -4.41* | 4.8
COC(=O)C(CCCCN1C(=O)C2C3C=CC(C3)C2C1=O)N1C(=O)C2C3C=CC(C3)C2C1=O (stereo not given) | -3.1 | 0.57 | 1.14 | 10.7
CCOc1cccc(NC(=O)C2CC(=O)N(C)C(=Nc3cccc(F)c3)S2)c1 (stereo not given) | -1.8 | -2.39 | -4.74* | 16.3
Cc1nn(Cc2ccccc2Cl)c2sc(C(=O)NCc3ccc4c(c3)OCO4)cc12 | -4.4 | -1.52 | -3.53* | 28.6
CC(C)Nc1cc(N2CCCC2)ccc1[N+](=O)[O-] | -4.2 | -3.04* | 0.823 | 8.8
O=C(NC(=S)N1CCN(c2ccc(C(F)(F)F)cc2[N+](=O)[O-])CC1)c1cccs1 | · | -0.28 | · | ·
Cc1ccc(-n2nc(C(=O)N/N=C/c3cccc(C(F)(F)F)c3)c3ccccc3c2=O)cc1C | 18.5 | · | -0.442 | -3.1
O=c1c(Cl)c(NCCCO)cnn1-c1nc2ccccc2[nH]1 | 8.1 | 2.49 | 3.06* | -4.4
Cc1ccc(-c2csc3ncn(-n4c(C)ccc4C)c(=O)c23)o1 | -1.4 | -0.17 | -0.895 | 3.9
CCc1ccccc1NC(=O)/C(=C/c1ccco1)c1ccccc1 | -2.2 | -0.28 | -5.54* | 34.9*
O=c1c2ccccc2nc(SCc2cn3ccsc3n2)n1-c1ccc(F)cc1 | -2.4 | -3.26* | -2.6 | 51.8*
COC(=O)C1=CN(C(C)C)C=C(C(=O)OC)C1c1cc(Br)c(OC)c(OC)c1 | · | -3.61* | -0.435 | ·
Oc1ccc(Br)cc1-c1cc(-c2ccco2)[nH]n1 | 1.2 | 0.84 | 0.377 | 79.3*
CCN(C(=O)c1cn(C)c(=O)c2cc(OC)c(OC)cc12)c1cc(OC)ccc1OC | -4.2 | -0.31 | 3.17 | 13.8
SMILES | PostGolgi yeast | Pyk2 oligo antag | Cav3 T inh | PostGolgi ctrl
CCOc1ccc(S(=O)(=O)NCc2ccncc2)cc1 | 6.3 | 0.36 | -0.0301 | 3.7
OC(COc1ccc2ccccc2c1Br)Cn1cnc(-c2ccccc2)c1 (stereo not given) | 26.9 | -0.04 | -0.812 | 52.6*
O=C(Cn1cnc2ccccc2c1=O)Nc1nnc(SCc2ccccc2)s1 | -5.7 | 1.17 | -1.54 | 1.4
COc1ccccc1CN(C(=O)Cc1cccs1)C(C(=O)NC1CCCC1)c1ccncc1 (stereo not given) | -4.4 | -0.34 | -0.394 | 20.4
Cc1nc(C(=O)N(C)C)nn1-c1ccc(Cl)cc1Cl | -2.6 | 0.34 | 0.608 | 3.1
CCOC(=O)C1=C(Nc2ccc(Br)cc2)CC(C)(O)C(C(=O)OCC)C1c1ccccc1 (stereo not given) | -4.1 | -0.65 | 0.481 | 9.7
Cc1ccc(C)c(N2CCN(C(=O)C3CCN(S(=O)(=O)c4cccc5nsnc45)CC3)CC2)c1 | 3.3 | -0.3 | · | 17.6
COc1ccc(-c2ccc3oc(-c4ccsc4)cc3c2)cc1 | · | · | -0.00961 | ·
[2H]c1c([2H])c([2H])c(-c2nc(N3CCCCCC3)sc2C(=O)c2ccccc2)c([2H])c1[2H] | -6.5 | -0.3 | -1.86 | 19.1
CC(C)CCNC(=O)c1onc(CSc2ccccn2)c1C(=O)NCCC(C)C | · | · | -0.99 | ·
COc1ccc(-n2c(Cc3cccn3C)nnc2SCC(=O)Nc2cccc(NC(C)=O)c2)cc1 | 6.3 | 2.02 | -1.73 | -2.5
Cc1ccccc1NC(=O)c1ccc(CN2CCc3ccccc3C2)cc1 | -2.8 | 1.72 | -6.65* | 11.5
CCS(=O)(=O)N1CCC(C(=O)NCc2ccc(F)cc2Cl)CC1 | -3.1 | 0.29 | 1.63 | -4.4
Cc1cccc(NC(=O)C2(c3ccccc3)CC2(Cl)Cl)c1 (stereo not given) | 13.0 | -1.96 | -7.99* | 35.1*
CCOC(=O)C1=C(C)N(C)C(=O)NC1c1cccc([N+](=O)[O-])c1 (stereo not given) | · | · | -0.294 | ·
COc1ccc(-n2nc3c(c2NC(=O)c2cc(Br)ccc2Cl)CS(=O)C3)cc1 (stereo not given) | -2.5 | · | · | 1.2
CC1(C)N=C(SCC(=O)Nc2ccccc2)C(c2ccc(Cl)cc2)=N1 | -3.0 | 1.82 | -6.74* | 9.1
CN(C)c1nc(C(=O)Nc2ccccc2)nc(N(C)C)n1 | 4.7 | -0.62 | 0.0123 | 0.6
COC(=O)c1ccc2c(=O)sc(N3CCC(C(N)=O)CC3)nc2c1 | -4.8 | 0.36 | · | -0.3
CCOC(=O)Cc1ccc(NC(=O)c2ccc(C(C)(C)C)cc2)cc1 | -13.2 | 1.68 | -8.09* | 14.0
O=c1ccn(-c2cccc(C(F)(F)F)c2)nc1-c1ccn(-c2ccccc2)n1 | 11.3 | 1.07 | -5.69* | 17.6
Cc1cccc(C)c1NC(=O)CSCc1cccc(CSCC(=O)Nc2c(C)cccc2C)n1 | -5.2 | 0.35 | 0.261 | 0.9
CCN(CCNC(=O)CS(=O)(=O)Cc1nc(-c2cccc(OC)c2)oc1C)c1ccccc1 | -5.4 | 2.4 | -9* | 13.1
CCCCCCC1CC(CSc2ncn[nH]2)OC1=O (stereo not given) | 1.8 | -1.43 | 0.473 | 4.1
CC(C)CC(C(=O)NC(=O)NCc1ccccc1)N1C(=O)c2ccccc2C1=O (stereo not given) | 6.6 | -0.47 | 0.303 | 13.6
SMILES | PostGolgi yeast | Pyk2 oligo antag | Cav3 T inh | PostGolgi ctrl
Cc1ccc(CNC(=O)CCc2ccc(S(=O)(=O)NC3CCCCC3)cc2)cc1 | -5.5 | 1.29 | -4.07 | 20.6
COc1cccc(-c2cc(C(F)(F)F)nc(NCc3ccco3)n2)c1 | -0.6 | -0.98 | -0.391 | 32.7*
Cc1cc(C)cc(NC(=O)C2(c3ccccc3)CC2(Cl)Cl)c1 (stereo not given) | 11.0 | -2.41 | -6.13* | 27.8
CC1Cc2ccccc2N1C(=O)CSc1nnc2c(n1)[nH]c1ccc(F)cc12 (stereo not given) | · | -0.7 | -5.94* | ·
O=C(c1cccc(COc2ccc(Cl)cc2Cl)c1)N1CCN(c2ccccn2)CC1 | 3.6 | -1.41 | -6.24* | 68.1*
O=c1c2[nH]c3ccccc3c2ncn1C1CCCCC1 | 34.0* | -0.57 | -0.191 | 17.7
COC(=O)N/N=C/c1ccc(-c2ccc(C)c(Cl)c2)o1 | · | 0.87 | · | ·
FC(F)Sc1ccc(NC(=S)NCC2CCCCC2)cc1 | 36.4* | 0.08 | -5.67* | 38.2*
COc1nc(N)c(S(=O)(=O)c2ccccc2)cc1C#N | 17.3 | -0.29 | 0.637 | -2.7
COc1ccc(/C=C/C(=O)c2ccccc2O)cc1CN1CCOCC1 | 19.4 | -0.55 | 0.704 | 14.1
Cc1cccc(-n2ncc3c(NCc4cccs4)ncnc32)c1 | 5.6 | -0.59 | 0.269 | 42.5*
O=C(C1CCCN(c2nnc(-n3cccc3)s2)C1)N1CCN(c2ccccc2)CC1 (stereo not given) | -1.5 | · | -2.15 | 41.1*

Compound activity from PubChem.
